Hits are enriched below; roughly 3.5% of the tested compounds scored in any of these assays.
Pf apPOL block = Pf-apPOL inhibitors, biochemical, fluorescence. Recombinant Pf-apPOL, molecular beacon fluorescence, 1.5 h. inhibition, % at 10 µM. 210,000 compounds, 0.25% hits. AID 1794808, 2022
mHTT-CaM PPI inh = mutant huntingtin-calmodulin interaction inhibitors – biochemical, AlphaScreen, primary screen. inhibition, % at 15 µM. P42858. 190,000 compounds, 3.6% hits. AlphaScreen His-mHTT/GST-CaM binding, luminescence;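 note: 0% = both proteins with DMSO and 100% = one protein alone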
* marks the source's active call; other numbers are inactive results; nt = no result given. Cut-off read from the data, not from the text of the source: active = inhibition above about 50%; inactive = the rest.

SMILES | Pf apPOL block | mHTT-CaM PPI inh
O=C1NN(c2ccc(Cl)c(Cl)c2)C(=O)/C1=C/c1ccc(-c2ccc3c(c2)C(=O)NC3=O)o1 | -8.3 | 5.0
CCCN1CCN(c2ncc3c(n2)CCN(Cc2cccc(C)c2)C3)CC1 | -6.8 | 13.3
Cc1ccc2nc(/C(C#N)=C/c3ccc(O)c([N+](=O)[O-])c3)[nH]c2c1 | -0.3 | 59.0*
COc1ccc(-c2oc(NC(=O)C(F)(F)F)c(C#N)c2-c2ccc(OC)cc2)cc1 | -0.1 | 63.0*
O=C(Nc1cccc(NC(=O)c2ccc([N+](=O)[O-])cc2Cl)c1)c1cccs1 | 7.2 | 21.0
COc1cccc(C=C2Oc3c(ccc4c3CN(Cc3cccnc3)CO4)C2=O)c1OC | -4.2 | 11.4
CCOc1ccc(C=C2SC(=S)N(CCCCCC(=O)O)C2=O)cc1OC | 14.3 | 47.2
Cc1ccc(C(NC(=O)CC(C)C)c2ccc3cccnc3c2O)cc1 (stereo not drawn) | -1.9 | 34.0
O=C(CSc1cn(Cc2ccc(Cl)cc2)c2ccccc12)N1CCCCC1 | -3.0 | 31.0
Cn1nc(COCc2ccccc2)c2c1CCN(C(=O)Cc1cccc(F)c1)C2 | -2.4 | 55.5*
O=C(Nc1ccc(Cl)c(-c2nc3ccccc3[nH]2)c1)c1ccc(Br)o1 | -0.8 | 15.0
CC(=O)N1CCc2ccccc2C1C(=O)N1CCN(c2ccc(F)cc2)CC1 (stereo not drawn) | -2.4 | 13.2
O=[N+]([O-])c1cc(S(=O)(=O)Nc2ccc3oc4c(c3c2)CCCC4)ccc1Cl | -9.3 | 75.0*
Cc1cc(C(=O)NC2CC2)c2cccc(Cl)c2n1 | 2.3 | 7.7
COCc1cc(C)nc2sc(C(=O)N(c3ccccc3)c3ccccc3)c(-n3cccc3)c12 | -3.6 | 5.0
O=C(Nc1c(-c2ccccc2)nc2ccccn12)c1ccc(Cl)c([N+](=O)[O-])c1 | -1.6 | 67.0*
O=S(=O)(NCCSC1CCCCC1)c1ccc2c(c1)OCCO2 | 2.7 | -3.5
CCc1onc(C)c1C1CCCN1C(=O)c1cc(-c2cccc(Cl)c2)on1 (stereo not drawn) | 0.6 | 8.7
COc1ccc(-c2csc(Nc3ccc(NC(C)=O)cc3)n2)cc1 | -0.3 | 59.9*
CC(C)(C)C(O)CCNC(=O)C1CC=CCC1 (stereo not drawn) | 2.2 | -5.2
COc1cc(C(CCN2CCCC(C)C2)c2c(OC)cc(OC)c3c2OC(=O)CC3c2ccc(N(C)C)cc2)cc(OC)c1OC (stereo not drawn) | 7.3 | 93.2*
O=CNC1CCCc2c1[nH]c1ccc(Br)cc21 (stereo not drawn) | -4.2 | 30.0
COc1cccc(C2C=C(c3ccc(C)cc3)Nc3ncnn32)c1 (stereo not drawn) | -5.2 | 18.0
COc1ccccc1/C=C1/N=C(SC)SC1=O | -12.1 | 6.0
COc1ccc(C=C2Oc3cc(OC(=O)c4cc(OC)c(OC)c(OC)c4)ccc3C2=O)cc1OC | -1.4 | -3.2
SMILES | Pf apPOL block | mHTT-CaM PPI inh
C=CCn1c(SCCCC)nc(O)c(CC)c1=O | -0.7 | -12.7
CC1CCCC(NS(=O)(=O)c2ccc(F)c(C(=O)Nc3ccccc3Cl)c2)C1C (stereo not drawn) | -3.0 | -18.0
COc1ccc(C(=O)Nc2ccc(NC(=O)c3ccccc3)c(C)c2)cc1 | 7.5 | -2.3
CC1Oc2ccccc2C=C1C=C1SC(=S)NC1=O (stereo not drawn) | -12.7 | 59.3*
COc1cccc(CC(=O)NCCC2CCN(C(=O)c3ccc(C)cc3)CC2)c1 | -2.3 | -1.2
CC1=NN(c2ccccc2)C(=O)/C1=C/c1cccc(C(=O)O)c1 | 0.1 | 5.0
O=C(NCCCc1ccccc1)c1ccc2c(c1)NC(=O)C1CCCN21 (stereo not drawn) | 3.5 | 66.6*
COc1nn(C)cc1C(=O)N1CCc2nc(NC(=O)c3ccco3)sc2C1 | -1.8 | -8.7
CNC(=O)N1CCC2(CC1)Nc1cc(F)ccc1-n1cccc12 | 4.5 | 36.5
COc1ccc(-n2nc3c(c2NC(=O)c2ccc4c(c2)OCO4)CSC3)cc1 | -6.6 | 30.0
COc1cccc(C(=O)N2CCCC3(C2)Nc2ccccc2NC3=NC(C)(C)C)c1OC (stereo not drawn) | -0.9 | 21.2
O=C(c1cc2cn(C3CC3)cc2s1)N1CCN(Cc2ccc3c(c2)OCO3)CC1 | -3.2 | 62.7*
COc1ccc(NC(=O)c2cc3c(n2C)CCN(Cc2ccc(F)cc2)C3)cc1 | -4.8 | 99.4*
CCOc1cc(O)c(-c2nc(N)ncc2-c2ccc3c(c2)OCCO3)cc1CC | -1.0 | 28.9
O=C(Nc1ccccc1C(F)(F)F)N1CCC2(CC1)Nc1cc(F)ccc1-n1cccc12 | 4.7 | 36.6
CCNC(=O)N1CCCC1c1nc2cc(-c3ccc(N(C)C)cc3)ccc2o1 (stereo not drawn) | -3.2 | 84.0*
Nc1c(Br)cc(O)c2c1C(=O)c1ccccc1C2=O | -5.9 | 83.0*
COc1ccc(OC)c(N=Cc2c(C)[nH]n(-c3ccccc3)c2=O)c1 | 0.3 | 67.0*
O=C(c1ccc(F)cc1F)N1CCc2nc(-c3ccc(Cl)cc3)ncc2C1 | -1.6 | -8.9
COc1ccccc1C1C(C#N)=C(C(C#N)C#N)NC(O)(C2CC2)C1[n+]1ccc(C)cc1 (stereo not drawn) | -14.2 | 1.0
